# Assay outcomes: PubChem BioAssay, National Center for Advancing Translational Sciences (NCATS)
# The list is not random: actives were taken first. Their share in the collection is about 5%.
# Vaccinia Venus – inhibitors of vaccinia virus (Venus reporter) | 0.46% of 330,000 active | Vaccinia virus Venus reporter expression, fluorescence | Potency, µM (top dose mostly 36.5 µM), inactives show at the highest dose activity change, negative = inhibition, hits mostly inhibitors; calls by dose curve; tested in A549 cells; note: potency is the fitted concentration of half-maximal effect; nearly all actives have a fitted effect of over 30% in size
# TbPYK inhibitor – T. brucei pyruvate kinase inhibition. TbPYK enzyme, Kinase-Glo Plus ATP luminescence, 45 min. Potency, µM (top dose mostly 76.8 µM), without a hit: at the top dose activity, negative = inhibition, most hits filed as inhibitors. 0.12% of 410,000 active. AID 624173; note: potency is the fitted concentration of half-maximal effect; nearly all actives have a fitted effect of over 50% in size
#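 Quantitative HTS: titrated library compounds versus trypanosomal pyruvate kinase in TEA buffer (pH 7.2) containing KCl, MgCl2, BSA and Tween-20. Reactions were initiated with ADP, 130 uM final. Kinase-Glo Plus luminescence was read after 45 min at RT.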
# LmPK inh – inhibitors of Leishmania mexicana pyruvate kinase. Q27686. 0.37% of 290,000 active. purified LmPK, Kinase-Glo ATP luminescence, 1 h. Potency, µM (highest dose often 57.5 µM), for the others: at the top dose activity change, negative = inhibition, hits mostly inhibitors; note: potency is the fitted concentration of half-maximal effect
# Target sequence (Q27686 whole entry, looked up): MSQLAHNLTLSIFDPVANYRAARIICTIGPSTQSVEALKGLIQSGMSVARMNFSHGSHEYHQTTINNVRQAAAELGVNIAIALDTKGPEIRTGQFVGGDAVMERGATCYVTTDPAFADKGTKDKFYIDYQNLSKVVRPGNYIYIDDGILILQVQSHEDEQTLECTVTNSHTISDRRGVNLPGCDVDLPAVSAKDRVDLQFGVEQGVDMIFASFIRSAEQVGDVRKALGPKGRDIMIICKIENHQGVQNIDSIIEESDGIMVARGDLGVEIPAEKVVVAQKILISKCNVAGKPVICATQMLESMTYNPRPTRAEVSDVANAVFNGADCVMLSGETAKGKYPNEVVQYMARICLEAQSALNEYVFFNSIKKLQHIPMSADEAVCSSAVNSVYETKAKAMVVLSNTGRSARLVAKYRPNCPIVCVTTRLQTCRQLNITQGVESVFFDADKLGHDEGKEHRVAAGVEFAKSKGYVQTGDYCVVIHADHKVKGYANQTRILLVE
#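 qHTS format; LmPK 0.1 nM; substrates PEP 0.5 mM and ADP 0.1 mM. One-hour room-temperature incubation, then coupled luciferase luminescence; 0.5 nM enzyme wells mark activation.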
# HCMV antiviral – blocks human cytomegalovirus replication | HFF cells, HCMV-luciferase reporter, 72 h; hits give low values | activity change, negative = inhibition, % at 57.5 µM | 4.5% of 410,000 active; in the data active = activity change below about -60%; inconclusive = no clear call, values can overlap the other calls; inactive = above about -39%
#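 Inhibition of viral replication was scored as loss of reporter luminescence in HFFs infected with HCMV-luciferase (MOI 1 PFU/cell) for 72 h; compounds tested at 2 doses, normalized to buffer and Salinomycin controls.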
# Vaccinia mCherry – vaccinia inhibition (mCherry reporter); Vaccinia virus mCherry reporter infection, fluorescence; AID 720579; Potency, µM (highest dose often 36.5 µM), for the others: at the highest dose activity change, negative = inhibition, usual class: inhibitors; 0.63% of 310,000 active; calls by dose curve; tested in A549 cells; note: potency is the fitted concentration of half-maximal effect; nearly all actives have a fitted effect of over 35% in size
# * = called active by the depositor; i = inactive; ? = inconclusive; · = not tested or not shown; + = active, no number; [ ] = remark or other dose. Unless noted, calls come from the whole dose curve; as a rule, active = well fitted curve in the direction sought with a large enough effect; inconclusive = small, poorly fitted or top-dose-only effect, or another doubt; inactive = no such curve, though single readings can be large; an effect the other way counts as inactive or inconclusive. % is set by controls: 0 for no effect and ±100 for the full control effect.
SMILES,Vaccinia Venus,TbPYK inhibitor,LmPK inh,HCMV antiviral,Vaccinia mCherry
N#CCc1ccc(NC(=O)Nc2cccc3ccccc23)cc1,·,-3%,1%,·,·
COc1ccccc1Nc1nnc(SCC(=O)Nc2nc(-c3ccc(F)cc3)cs2)s1,?,-10%,-1%,-88*,i
Cc1ccc(NCc2cccn2-c2nnc(N3CCC(C(=O)NCCc4ccccc4)CC3)s2)cc1,-20%,3%,·,-39,-26%
CCCSC1=N/C(=C\C=C\c2ccco2)C(=O)S1,0%,-10%,9%,3,-11%
COc1cc2c3c(cccc3c1)C(=O)N(CCN1CCCC1)C2=O,?,4%,·,-98*,?
CCN1/C(=C/c2cc[n+](C)cc2)C=Cc2cc(C)ccc21,-3%,-12%,-14%,-100*,?
COc1ccc(/C=C2\CCCC3C2=NN(C(=O)CSc2ncn[nH]2)C3c2ccc(OC)cc2)cc1 (stereo not given),?,5%,1%,-23,?
O=C(NC(=S)Nc1ccc2c(c1)OCO2)c1ccc(Cl)cc1,-19%,-11%,-2%,63,i
Cc1ccc2c(c1)S/C(=C/c1ccc[n+](C)c1)N2CCO,-4%,-13%,0%,-77*,i
NC(=O)COC(=O)c1ccc(-c2ccc(O)cc2)cc1,·,0%,2%,0,·
S=C(Nc1ccccc1)N1CCn2c1nc1ccccc12,-5%,0%,2%,5,i
ClC(Cl)(Cl)c1nc2ccccc2n2nncc12,?,-1%,2%,-88*,?
CCCNC(=O)Cn1c(=O)c2cccn2c2cccnc21,-8%,3%,·,-81*,-5%
CC(C)n1cnc2c(N(C)c3ccccc3)nc(N(CCN(C)C)Cc3ccccc3)nc21,13µM*,3%,3%,-11,?
CC(C)(C)c1ccc(Oc2ccc(NC(=O)c3cccs3)cn2)cc1,?,-3%,1%,?,-17%
C=CCN(c1ccccc1OC)S(=O)(=O)c1cccc(C(=O)NCc2cccs2)c1,-29%,2%,·,-63*,-30%
COc1ccc2c(c1)CCc1cnc(-n3ncc(C(=O)NC4CCOC4)c3C3CC3)nc1-2 (stereo not given),-17%,·,·,·,-19%
O=C(c1cc2nc(-c3cccs3)cc(C(F)(F)Cl)n2n1)N1CCCc2ccccc21,-13%,-19%,2%,-87*,i
CC(C)(C)c1ccc(OCC(=O)NN2Cc3ccccc3C2=N)cc1,-9%,-1%,-3%,-2,i
Cc1cc(C)cc(C(=O)Nc2ccc(NC(=O)c3cccs3)cc2)c1,?,4%,2%,·,10µM*
COc1ccc2c(-c3ccccc3)cc(SCC(N)=O)nc2c1,3%,4%,1%,-25,-2%
O=c1ccc2cc3c4c(c2o1)CCCN4CCC3,13%,-8%,0%,18,-15%
COCCCN1C(=O)c2ccc(C(=O)Nc3ccccc3OC)cc2C1=O,-8%,3%,-3%,5,-11%
COc1ccc(NC(=O)c2ccc(NC(=O)CN3CCN(c4ccccc4)CC3)cc2)cc1,·,-13%,·,0,·
COc1cccc(C(=O)NNC(=O)c2ccc3ccccc3c2O)c1,·,1%,·,-35,·
SMILES,Vaccinia Venus,TbPYK inhibitor,LmPK inh,HCMV antiviral,Vaccinia mCherry
CCOC(=O)c1oc2ccc(S(=O)(=O)n3nc(-c4ccccc4)cc3N)cc2c1C,?,-1%,12%,0,-31%
Cc1nn2c(NCc3ccccn3)cc(C(C)C)nc2c1-c1ccccc1,·,2%,7%,-98*,·
COCCCNc1nc2c(c(=O)n(C)c(=O)n2C)n1Cc1ccccc1,-15%,0%,·,-6,-11%
CCOCCCNC(=O)C(NC(=O)c1ccc(NC(C)=O)cc1)c1ccc(Cl)cc1 (stereo not given),-15%,1%,6%,-63*,-17%
CC(C)CC(N)c1csc(Nc2ccc(C(=O)NCCCO)cn2)n1 (stereo not given),-9%,2%,·,-8,-14%
O=C(Nc1ccccc1N1CCN(C(=O)c2ccc(Cl)cc2)CC1)c1ccc([N+](=O)[O-])o1,?,6%,-5%,·,?
CCN(c1cc(C)cc(C)c1)S(=O)(=O)c1nnc(NC(=O)c2cccs2)s1,-9%,-6%,·,-13,-7%
COc1ccc(-n2nnnc2C(c2cc3ccccc3o2)N2CCN(C/C=C/c3ccccc3)CC2)cc1 (stereo not given),-7%,2%,·,13,i
Cc1c([N+](=O)[O-])c2ccc(O)cc2n1-c1ccccc1,·,3%,9%,-68*,·
O=c1oc2cc(O)ccc2cc1-c1nnc(Nc2ccccc2F)s1,25%,4%,·,83,-3%
O=C(CCCN1C(=O)/C(=C/c2ccccc2)SC1=S)N1CCOCC1,?,-5%,-10%,-97*,?
CCN(C(=O)CSc1nnc(COc2ccccc2F)n1N)c1c(N)n(Cc2ccccc2)c(=O)[nH]c1=O,·,-4%,·,?,·
CN(C)CCCNS(=O)(=O)c1ccc(NC2CCCCCC2)c([N+](=O)[O-])c1,-19%,2%,-4%,-69*,8.9µM*
O=C(COc1ncnc2ccc(Br)cc12)Nc1ccc(N2CCOCC2)cc1,·,7%,-3%,54,·
COc1ccc(S(=O)(=O)NCc2ccncc2)cc1NC(=O)c1ccccc1,-29%,1%,·,-79*,-13%
CC(C(=O)Nc1cccnc1)c1ccc([N+](=O)[O-])cc1 (stereo not given),-11%,3%,-2%,10,i
COCCCNC(=O)c1cnc2c(-c3ccc(F)cc3)c(C)nn2c1C,-8%,4%,·,-5,-12%
Cc1ccc(CNC(=O)CCSCc2cccc(F)c2)cc1,·,-8%,-4%,-62*,·
Cc1nn(Cc2c(F)c(F)c(F)c(F)c2F)c(C)c1NC(=O)c1ccc(COc2ccccc2Cl)o1,?,-1%,-1%,-66*,?
Cc1ccc(C2=CC(=O)N(CCN)C2)cc1,·,·,·,32,·
Cc1cc(C)cc(NS(=O)(=O)c2cnc(Cl)c(Cl)c2)c1,?,5%,-1%,-15,·
CC(C)(C)C(=O)N1CCN(c2ccnc3cc(Cl)ccc23)CC1,·,5%,0%,-98*,·
Cn1nc(-c2ccc(F)cc2)nc2c(=O)n(C)c(=O)nc1-2,2.8µM*,·,·,·,0.63µM*
O=C(NNC(=O)C12CC3CC(CC(C3)C1)C2)c1ccccc1O,?,1%,·,-9,10µM*
C/C(=N\NC(=O)c1nnn(-c2nonc2N)c1CN(C)c1ccccc1)c1ccc(O)cc1,·,-2%,-3%,-60*,·
SMILES,Vaccinia Venus,TbPYK inhibitor,LmPK inh,HCMV antiviral,Vaccinia mCherry
CCc1ccc(C2=C(C)C(N3CCC(C(=O)NCCc4ccco4)CC3)=NS2(=O)=O)cc1,-5%[7.34 µM],-7%,·,-62*,-9%[7.34 µM]
Cc1ccc(N2CCN(CC(O)COc3cccc(C)c3)CC2)cc1 (stereo not given),-7%,-2%,-2%,-62*,i
CC(CCc1ccc(O)cc1)N1CCC(Oc2ccc(C(=O)N3CCCC3)cc2)CC1 (stereo not given),-9%,3%,-6%,-60*,i
O=C(CNC(c1ccccc1)c1ccccc1)Nc1ccccc1-c1ccccc1,-19%,1%,1%,-71*,-7%
CCc1ccc(OCCNC(=O)c2ccccc2SCc2ccc(F)cc2)cc1,-25%,2%,0%,?,?
C/C(=N\Nc1ccc(Cl)cc1)c1ccccn1,-7%,2%,4%,41,i
CCN(CC)S(=O)(=O)c1cc(C)ccc1NC(=S)Nc1cccnc1,-19%,-3%,1%,-69*,-19%
CC(=O)Nc1ccc(OCc2cc(=O)n3ccccc3n2)cc1,-8%,-9%,·,35,-2%
